Results reported in the supplement of paper PMC6555819.

Experiments:
Test in all cases: PBM binding z-score (relative to random genomic background probes); higher = stronger binding; sequences stand for … in GC…GCGATTGACAGCGTAGAATGAAGG
[1] = tested on: RARb homodimer (NR concentration 270 nM)
Summary of the method: (§1)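 Ligand-free nuclear receptor dimers were bound for 1 h to custom Agilent 4×180K protein-binding microarrays. Detection used antibodies against each partner (one per run). Binding z-scores rest on regression-normalized fluorescence, with random background probes as the reference.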

[2] = tested on: RARg:RXRa (NR concentration 270 nM, RXRa partner concentration 90 nM)
Summary of the method: as §1

[3] = tested on: RARg homodimer (NR concentration 270 nM)
Summary of the method: as §1

[4] = tested on: RXRa DBDmut IVT, anti-RXR (DBD mutation: RXRa K156A/R161A, NR concentration 90 nM)
Summary of the method: as §1

[5] = tested on: RXRa homodimer (NR concentration 180 nM)
Summary of the method: as §1

[6] = tested on: THRa:RXRa (NR concentration 90 nM, RXRa partner concentration 90 nM)
Summary of the method: as §1

[7] = tested on: THRa homodimer (NR concentration 90 nM)
Summary of the method: as §1

[8] = tested on: VDR homodimer (NR concentration 270 nM)
Summary of the method: as §1

| Sequence | PBM binding z-score [1] | PBM binding z-score [2] | PBM binding z-score [3] | PBM binding z-score [4] | PBM binding z-score [5] | PBM binding z-score [6] | PBM binding z-score [7] | PBM binding z-score [8] |
| --- | --- | --- | --- | --- | --- | --- | --- | --- |
| TCTGCTAGGTCGGTTGGTCAGCTAACGAGCTGCC | 0.194 | 0.057 | 0.0646 | -0.000892 | -0.389 | -0.409 | -0.643 | -0.816 |
| TCTAGTTGGTCACGGAGGTCACCCACGACGGGTA | 4.51 | 4.85 | 5.06 | 0.865 | 5.13 | 3.66 | 2.82 | 2.79 |
| CGTCCACGGTCATAGGAGGTCAGTGAAGACAGAT | 3.91 | 3.21 | 3.97 | 0.535 | 2.05 | 4.28 | 0.603 | 1.18 |
| TCTATTAGTTGATAAGGGCAACCGAAACAGCGGA | 1.39 | 0.857 | 0.844 | 1.2 | 0.562 | 1.4 | 0.878 | 0.573 |
| CCTCGGAGGACAGAAGGTCAGAGCCGTCCGCTTT | 3.64 | 3.4 | 3.1 | 0.361 | 2 | 2.33 | 0.0553 | -0.0393 |
| CCGACCGGGGCAGAAAGGTTACCATACCATCCGG | 2.41 | 2.1 | 1.87 | -0.807 | 1.89 | 1.53 | -0.148 | 0.0914 |
| CCTACTTGGTCAGGAGGTCACACACCGGATATGA | 4.48 | 4.98 | 4.1 | 0.751 | 5.02 | 3.59 | 2.33 | 2.54 |
| CAAATTAGGTCAAGGTCAAAGTCGGTTTGTGCCA | 5.11 | 6.43 | 7 | 3.32 | 6.65 | 4.42 | 4.59 | 4.95 |
| CCTACTGGGCCACGAAAGCTCATTGATTCAGTGA | -0.538 | -0.286 | 0.00415 | -0.605 | -0.6 | -0.523 | -0.958 | -0.935 |
| ATACCAAGGTGATCTTGAGGTCGTTGATACTAAC | 1.9 | 2.62 | 1.12 | 1.19 | 2.04 | 3.66 | 2.9 | 3.21 |
| CGAACTAGGTCATTGACAAGACAGTGAATAGTAA | 2.2 | 3.71 | 4.21 | 1.81 | 2.68 | 2.3 | 0.53 | 0.774 |
| CTCGAAAGGTCGGTTGCGGTGAGTATACGGATAA | 1.91 | 2.44 | 2.59 | 1.06 | 2.06 | 3.27 | -0.0628 | 0.294 |
| TCTGCTAGGTCAATGATGGTCAGCTAATCTGCTA | 2.75 | 3.45 | 4.62 | 1.11 | 1.89 | 2.59 | 0.321 | -0.294 |
| CCAGACAGGTGAGAAGGTAACTGAGCCTCGATTA | 0.357 | 0.527 | 0.335 | -0.107 | 0.0427 | 0.121 | -0.33 | -0.0729 |
| GGAACGATGGCATTCGAGTTGATAGCATGGCGAT | -1.05 | -0.259 | -0.016 | -0.146 | -0.284 | 0.175 | -0.974 | -0.268 |
| CCTACTGGGCCATAAGGTCATTGATATCAACGTT | 3.91 | 3.77 | 3.15 | 1.01 | 3.28 | 4.14 | 4.56 | 2.93 |
| CGTCCAGGGTCAGAGAGGTCAGTGAATGCCGAGT | 5.27 | 6.18 | 6.48 | 2.79 | 6.28 | 4.29 | 2.13 | 5.45 |
| ACTAGCAGGCCAAGGGTCACTTAAGATTAGTCCG | 3.52 | 4.12 | 4.04 | 0.5 | 3.87 | 2.96 | 0.297 | 0.981 |
| GCTGGGAGGACAAGGTCAGAGCTTTGTCCGTAGA | 3.21 | 3.33 | 3.55 | 0.766 | 2.49 | 3.31 | 1.8 | 0.796 |
| TTACCAAGGTGAGCCGAGGTCGTTGATCCAACTC | 1.75 | 1.67 | 1.38 | -0.0655 | 1.77 | 4.53 | 1.49 | 1.98 |
| TCGACTAGGTTACCAATGGGGCATTCAGCTTTCT | 1.02 | 1.16 | 0.432 | 1.07 | 0.661 | 0.557 | 0.42 | -0.0453 |
| CCTGCTAGGTCCTGGTCAGCTAATCTACAGTATG | 0.0603 | -0.177 | -0.17 | -0.107 | -0.298 | -0.0341 | -0.199 | -0.989 |
| GCTTACGGGTCACAGGTTATAGCATGAATAGAAT | 2.95 | 5.09 | 4.66 | 2.03 | 5.84 | 2.86 | 0.315 | 0.608 |
| CAAAGTAGGTCACAGAGGTCAAAGTCCGTGCGTA | 5.68 | 7.42 | 8.01 | 3.36 | 8.08 | 4.51 | 2.42 | 6.6 |
| CAAACTAGGTCAAGGTCATAGTCGGTTTGTGCCA | 4.91 | 5.78 | 6.44 | 2.95 | 5.54 | 4.38 | 3.83 | 4.29 |
| TCTTGTAGATCAAGCAGGTTAAGAAAGCCTGAGT | 0.31 | 0.0826 | -0.299 | 0.319 | 0.444 | 0.331 | -0.339 | 0.113 |
| TAGCCTAGGTCATGCTGGCCAGTATAGTGTCGGC | 3.02 | 3.72 | 4.32 | 0.579 | 2.71 | 3.03 | 0.898 | -0.0948 |
| CGTCAAAGTTCAACTAAGGTAACGAAAAGCACGC | 4.12 | 5.98 | 6.71 | 4.46 | 4.91 | 5.09 | 1.67 | 3.6 |
| CCAGACAGGTGAGAAGGTAACTCACCCTCGATTA | 0.972 | 0.89 | 0.67 | 0.134 | 0.806 | 0.55 | 0.193 | -0.0144 |
